Compound activity deposited in PubChem by National Center for Advancing Translational Sciences (NCATS).
Hits are enriched below; roughly 8% of the tested compounds scored in any of these assays.
HT1080 IDH1KD tx = qHTS for induction of synthetic lethality in tumor cells producing 2HG: qHTS for the HT-1080-IDH1KD cell line. HT-1080 IDH1 knockdown viability, ATP luminescence, 48 h. Potency, µM (highest dose often 46.1 µM), for the others: at the top dose activity, negative = toxicity, most hits filed as cytotoxic. 360,000 tested, 2% active. AID 686971, 2013;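 further: 0% = DMSO wells and -100% = cell-free medium wells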
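CellTiter-Glo luminescence after 48 h compound exposure at 37 degrees C of IDH1-knockdown HT-1080 cells in 5% FBS RPMI. %Activity scaled between DMSO wells and cell-free media wells, with curves fitted and assigned curve classes.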
SW480 rereplic = A quantitative high throughput screen for small molecules that induce DNA re-replication in SW480 colon adenocarcinoma cells; SW480 DNA re-replication, Hoechst DNA content imaging, 48 h; Potency, µM (doses to about 46.1 µM), for inactives: at the top dose re-replication activation, usual class: activators; 340,000 tested, 1.8% active; AID 624297, 2012; further: % of control where 0% means no effect; nearly all actives have a fitted effect of over 55% in size
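Cells (250 per well) received 23 nL compound or DMSO by pin tool and were kept 48 hr at 37 C, 5% CO2. Nuclei were then stained with Hoechst for 40 min and scanned for DNA content.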
HT1080NT lethal = qHTS for induction of synthetic lethality in tumor cells producing 2HG: qHTS for the HT-1080-NT fibrosarcoma cell line; HT-1080-NT fibrosarcoma viability, CellTiter-Glo ATP luminescence, 48 h; Potency, µM (doses to about 46.1 µM), for the others: at the highest dose activity, negative = less viability, most hits filed as cytotoxic; 360,000 tested, 1.6% active;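 further: NT is the 2HG producing partner of a matched IDH1 knockdown line; 0% = DMSO-treated cells and -100% = media-only wells without cells; nearly all actives have a fitted effect of over 55% in size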
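A 48-hour cytotoxicity screen used HT-1080-NT cells plated 2 hours before compound delivery. ATP-based CellTiter-Glo luminescence measured viability, normalized to DMSO and no-cell controls.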
KB-3-1 cytotox = qHTS assay for MDR1-selective chemotherapeutics: Primary screen using the parental adenocarcinoma cell KB-3-1; KB-3-1 viability, CellTiter-Glo ATP luminescence, 72 h; Potency, µM (series often up to 46.1 µM), actives largely listed as cytotoxic; 400,000 tested, 1.4% active; further: on the % scale 0 is the no-effect control and ±100 the full control effect; nearly all actives have a fitted effect of over 60% in size
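Using CellTiter-Glo luminescence, growth of non-resistant KB-3-1 adenocarcinoma cells is assessed 72 h after pin-tool compound addition at 37 °C. Normalized responses across the concentration series yield fitted curves.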
KB-V1 MDR tox = qHTS assay for MDR1-selective chemotherapeutics: Primary screen using the drug-selected MDR subline cells KB-V1. AID 1347076, 2019. KB-V1 MDR cells viability, CellTiter-Glo, 72 h. 400,000 tested, 3.4% active. Potency, µM (top dose mostly 46.1 µM), usual class: cytotoxic; further: on the % scale 0 is the no-effect control and ±100 the full control effect; nearly all actives have a fitted effect of over 60% in size
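Drug-selected KB-V1 cells, grown in DMEM lacking phenol red with 10% FBS, receive compound titrations; after three days at 37 degrees C, surviving cell ATP is quantified by CellTiter-Glo luminescence and responses normalized and curve-fitted.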
MCF10A rereplic = A quantitative high throughput screen for small molecules that induce DNA re-replication in MCF 10a normal breast cells. MCF 10A DNA re-replication, Hoechst nuclear intensity, 48 h. Potency, µM (doses to about 46.1 µM), for the others: top-dose activity, positive = re-replication, usual class: activators. 350,000 tested, 2.9% active. AID 624296, 2012; further: % of control where 0% means no effect; nearly all actives have a fitted effect of over 50% in size
The depositor's hits bear a star; i = inactive; ? = inconclusive; nt = no result given; ! = repeats disagree; [ ] = dose if it differs, or a comment. The call rests on the fitted dose curve; in most records, active means well fitted curve in the direction sought with a large enough effect; inconclusive means small, poorly fitted or top-dose-only effect, or another doubt; inactive means no such curve, though single readings can be large; an effect the other way counts as inactive or inconclusive. Potency means the concentration at half of the fitted maximal effect.

SMILES	HT1080 IDH1KD tx	SW480 rereplic	HT1080NT lethal	KB-3-1 cytotox	KB-V1 MDR tox	MCF10A rereplic
O=C1C2C(C(=O)N1/N=C/c1ccc(N3CCCCC3)o1)C1C=CC2C12CC2 (stereo not given)	11%	?	9%	?	?	18µM*
COc1ccc(-c2cc(C(=O)Nc3nc4ccccc4s3)c3ccccc3n2)cc1OC	-26%	?	-21%	i	i	2.9µM*
CC1CCN(C(=O)Cn2c(SCC(=O)Nc3ccc(F)cc3)nc3ccccc32)CC1	nt	nt	nt	i	?	nt
COc1cccc(-n2c(SCC(=O)NCCC3=CCCCC3)nc3n[nH]c(C)c3c2=N)c1	-24%	12%	-14%	i	13µM*	?
Cc1ccc(S(=O)(=O)N2CCN(Cc3noc(CCC(=O)N4CCCCC4)n3)CC2)c(C)c1	nt	nt	nt	i	i	nt
COC(=O)Cn1c(=O)c2c(n(Cc3ccccc3)c1=O)N/C(=C/c1ccc(OC)cc1)C2=O	-23%	21µM*	-15%	i	i	18µM*
O=S(=O)(Nc1cccc(-c2ccc(N3CCOCC3)nn2)c1)c1ccccc1C(F)(F)F	nt	nt	nt	i	i	nt
COc1ccc([N+](=O)[O-])cc1NC(=O)C(C)N1CCCC1 (stereo not given)	8%	-6%	-11%	i	i	-5%
CC(C)CCN(C(=S)Nc1cccc(F)c1)C(C)c1cccs1 (stereo not given)	3%	-4%	16%	i	i	16µM*
CCc1n[nH]c(=S)n1/N=C/c1cccc2ccccc12	-6%	-6%[9.22 µM]	-4%	6.5µM*	5.8µM*	?
Cc1cccc(NNC(=O)C(=O)NNc2cccc(C)c2)c1	5.2µM*	-7%	?	?	i	6.5µM*
CCn1c2ccccc2nc2cc3c(cc21)c(Cl)c(=O)c1ccccc13	21µM*	nt	?	?	i	nt
Cc1nn2c(C)c(C(=O)NC(C)c3ccccc3)cnc2c1-c1ccc(F)cc1 (stereo not given)	nt	nt	nt	?	i	nt
C#CCOCCOCCOCCNc1nc(N2CCN(C(=O)CCCCCCCCCCNC(=O)Cn3cc(CCCCCN)nn3)CC2)nc(N2CCN(C(=O)CCCCCCCCCCNC(=O)Cn3cc(C[C@@H](C)O)nn3)CC2)n1	?	1%	?	i	i	23µM*
Cc1ccc(/C=C2/SC(=O)N(CC(=O)N3CCOCC3)C2=O)s1	9%	-2%	5%	i	21µM*	5%
CC(C)c1ccc2c(c1)CC[C@H]1[C@](C)(CN)CCC[C@]21C	21µM*!	?	18µM*	?	?	4%
C=C1C=C(C)n2ncc(C(=O)NCCCCCC)c2N1	nt	nt	nt	?	i	nt
CCOC(=O)CC(c1ccc(N)cc1)n1c(C)ccc1C (stereo not given)	-6%	15%[1.84 µM]	-2%	i	i	7%
Cc1cc(SCc2ccc(Cl)cc2Cl)nc(=O)[nH]1	?	?	-10%	?	i	9.2µM*
CC(C)Cc1ccc(C(C)C(N)=Nc2ccc(O)cc2)cc1 (stereo not given)	21µM*	?	?	?	?	?
CCc1ccc(C(=O)NNc2cc(Cl)cc(Cl)c2)cc1	?	11%	-28%	i	?	26%
COc1cccc(-c2cc(C(=O)Nc3cccnc3)c3ccccc3n2)c1	-4%	1%	-3%	i	?	16%
Cc1cccn2c(=O)c(/C=C(\C#N)c3nc4ccccc4s3)c(Oc3ccc(Br)cc3)nc12	nt	nt	nt	i	i	nt
CC(C)(C)NS(=O)(=O)c1ccc(NS(=O)(=O)c2ccc(F)cc2)cc1	5%	-3%	5%	i	i	0%
CCOc1ccc(C(=O)OCCN(CC)CC)cc1	7%	-11%	1%	i	i	16%
SMILES	HT1080 IDH1KD tx	SW480 rereplic	HT1080NT lethal	KB-3-1 cytotox	KB-V1 MDR tox	MCF10A rereplic
CCOc1ccc(S(=O)(=O)Nc2ccc3oc(C)c(C(=O)OC(C)C)c3c2)cc1	nt	nt	nt	?	13µM*	nt
CCOC(=O)C1=C(CSc2nc(-c3ccccc3)ccc2C#N)OC(N)=C(C#N)C1c1cccnc1 (stereo not given)	-4%	?	-10%	i	i	?
COc1ccc(C(=O)/C=C\c2ccc(NC(=O)c3cccs3)cc2)cc1	?	18µM*	?	?	?	?
Oc1ccc(N2CCN(c3ncnc4sc(-c5ccccc5)cc34)CC2)cc1	?	14%	13µM*	i	?	?
O=C(Nc1cccc(C(F)(F)F)c1)N1CC2CCCN2c2ccccc21 (stereo not given)	nt	nt	nt	i	i	nt
CCS(=O)(=O)N1CCc2cc(C(=O)Nc3cccc(C)c3C)ccc21	nt	nt	nt	i	i	nt
CN(C)CC/C=C1/c2cc(F)ccc2Sc2ccc(Cl)cc21	16µM*	-80%	23µM*	i	i	44%
CCOc1ccccc1NC(=O)c1c(NC(=O)C(C)Oc2ccc(Cl)cc2)sc2c1CCCCC2 (stereo not given)	nt	nt	nt	i	i	nt
CCSc1nsc(NC(=O)Nc2ccccc2F)n1	-29%	-3%	?	?	16µM*	?
CCCCNc1nc(Oc2ccc(=O)n(C)n2)nc(N2CCOCC2)n1	nt	nt	nt	i	i	nt
